Hits are enriched below; roughly 1.3% of the tested compounds scored in any of these assays.
VACV mCherry inh: inhibitors of vaccinia virus infection (mCherry reporter signal); Vaccinia virus mCherry reporter infection, fluorescence; 310,000 tested, 0.63% active; Potency, µM (doses to about 36.5 µM), inactives show at the highest dose activity change, negative = inhibition, usual class: inhibitors; calls by dose curve; tested in A549 cells; note: nearly all actives have a fitted effect of over 35% in size
LmPK inh: inhibitors of Leishmania mexicana pyruvate kinase; AID 1721; Potency, µM (titrated, usually from 57.5 µM), without a hit: at the top dose activity change, negative = inhibition, most hits filed as inhibitors; purified LmPK, Kinase-Glo ATP luminescence, 1 h; 290,000 tested, 0.37% active; Q27686
Target sequence (Q27686 whole entry, looked up): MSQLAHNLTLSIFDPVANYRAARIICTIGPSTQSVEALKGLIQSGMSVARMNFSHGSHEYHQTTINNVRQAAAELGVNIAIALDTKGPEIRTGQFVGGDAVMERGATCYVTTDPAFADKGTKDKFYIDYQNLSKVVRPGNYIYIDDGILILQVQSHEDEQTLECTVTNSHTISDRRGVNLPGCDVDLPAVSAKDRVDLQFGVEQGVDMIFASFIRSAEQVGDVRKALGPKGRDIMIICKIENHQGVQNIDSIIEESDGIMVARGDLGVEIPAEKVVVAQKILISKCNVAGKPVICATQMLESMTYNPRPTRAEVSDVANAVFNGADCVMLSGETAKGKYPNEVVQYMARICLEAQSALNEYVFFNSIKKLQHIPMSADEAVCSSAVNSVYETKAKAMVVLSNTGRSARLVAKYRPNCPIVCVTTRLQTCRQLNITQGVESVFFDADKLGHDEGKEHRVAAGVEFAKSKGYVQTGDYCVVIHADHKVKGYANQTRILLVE
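Purified LmPK (0.1 nM) converted ADP (0.1 mM) to ATP with PEP (0.5 mM) in imidazole buffer pH 7.2 with KCl and MgCl2, 1 h at room temperature. ATP was read by Kinase-Glo luminescence; data normalized to uninhibited and no-enzyme controls.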
Vaccinia Venus: inhibitors of vaccinia virus (Venus reporter) | Vaccinia virus Venus reporter expression, fluorescence | Potency, µM (highest dose often 36.5 µM), for the others: at the highest dose activity change, negative = inhibition, hits mostly inhibitors | 330,000 tested, 0.46% active | AID 720580; calls by dose curve; tested in A549 cells; note: nearly all actives have a fitted effect of over 30% in size
RE007 growth inh: less growth of the S. pombe RE007 Vpr strain. Potency, µM (series often up to 92.2 µM), inactives show at the highest dose activity change, negative = less growth, usual class: inhibitors. AID 651644. 360,000 tested, 0.21% active. S. pombe RE007 Vpr strain, BacTiter-Glo ATP luminescence, 24 h; active = well fitted falling curve with a large enough effect; inconclusive = small, poorly fitted or top-dose-only effect; inactive = no such curve, though single readings can be large or run the other way; note: nearly all actives have a fitted effect of over 50% in size
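Fission yeast strain RE007, carrying one chromosomally integrated HIV-1 vpr copy, was seeded at OD 0.01 in PMG+AL medium with 23 nL pinned compound. After 24 h at 30 °C and 99% humidity, viability was read by BacTiter-Glo luminescence.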
AMA1 RON2 block: inhibitors of Plasmodium falciparum AMA1-RON2 interaction; AlphaScreen AMA1-biotinylated RON2 peptide binding; Potency, µM (doses to about 58.2 µM), for the others: at the top dose activity change, negative = inhibition, usual class: inhibitors; 360,000 tested, 0.2% active; AID 720542;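 note: 0% = vehicle wells and -100% = peptide control; nearly all actives have a fitted effect of over 45% in size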
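AMA1 (3D7) with his tag at 25 nM final met compounds first, then biotinylated RON2 peptide at 25 nM; detection used donor plus acceptor beads, 10 µg/mL apiece, read by AlphaScreen after 30 min at room temperature.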
Tb PYK inh: inhibitors of Trypanosoma brucei pyruvate kinase. 410,000 tested, 0.12% active. AID 624173. TbPYK enzyme, Kinase-Glo Plus ATP luminescence, 45 min. Potency, µM (doses to about 76.8 µM), for the others: top-dose activity, negative = inhibition, usual class: inhibitors; note: nearly all actives have a fitted effect of over 50% in size
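Glycolytic pyruvate kinase of T. brucei was incubated with substrate, test compound and 130 uM ADP for 45 minutes at room temperature. Luminescent Kinase-Glo Plus signal was measured after 10 minutes.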
* = called active by the depositor; i = inactive; ? = inconclusive; . = no result shown; [ ] = dose if it differs, or a comment. Unless noted, calls come from the whole dose curve; as a rule, active = well fitted curve in the direction sought with a large enough effect; inconclusive = small, poorly fitted or top-dose-only effect, or another doubt; inactive = no such curve, though single readings can be large; an effect the other way counts as inactive or inconclusive. Unless noted, % is set by controls: 0 for no effect and ±100 for the full control effect; potency is the fitted concentration of half-maximal effect.

SMILES | VACV mCherry inh | LmPK inh | Vaccinia Venus | RE007 growth inh | AMA1 RON2 block | Tb PYK inh
CC(C)c1ccc(NC(=O)Nc2nc(C(N)COCc3ccccc3)cs2)cc1 (centres undefined) | ? | . | 11µM* | 12% | 3% | -5%
NC[C@@H]1O[C@@H](O[C@H]2[C@@H](O)[C@H](O[C@@H]3[C@@H](O)[C@@H](N)C[C@H](N)[C@H]3O[C@H]3O[C@H](CN)[C@@H](O)[C@@H](O)[C@H]3N)O[C@H]2CO)[C@H](N)[C@@H](O)[C@@H]1O | . | . | . | . | . | -3%
CN=C(c1ccco1)n1c(=S)nc(-c2ccco2)n(C)c1=S | ? | 2% | 13µM* | -3% | 3% | -9%
CN1OC[C@@H]2CN(Cc3ccc(Cl)cc3)[C@H](c3ccc(N4CCCCC4)cc3)C[C@@H]21 | i | . | -4% | -17% | 16µM* | 4%
CC1=NN(c2ccccc2)C(=O)/C1=C/C=C/c1ccccc1 | -8% | -1% | 6% | 2% | 3.2µM* | -8%
O=C1[C@H]2C(c3ccccc3)=NN(c3ccccc3)[C@H]2C(=O)N1c1ccccc1 | . | 10% | . | -1% | 114% | 7%
COc1ccc(-c2ccc(C(=O)NCC3Cc4cccc(-c5nc(C)cnc5C)c4O3)o2)cc1 (centres undefined) | -13% | . | 5% | . | . | .
CCN1CCN(Cc2ccc(NC(=O)c3ccc(C)c(NC(=O)c4nccn4C)c3)cc2C(F)(F)F)CC1 | -10% | -2% | ? | -15% | 45% | 1%
Cc1cccc(CNC(=O)c2c3n(c(C)cc2=O)-c2ccccc2SC(c2ccsc2)C3)n1 (centres undefined) | i | . | -11% | . | . | .
Cc1ccc(OCc2n[nH]c(=S)n2C2CCCCC2)cc1 | -1% | 8.9µM* | -8% | -15% | 8% | ?
COc1ccc2cc(-c3cc(C(=O)O)c4ccccc4n3)ccc2c1 | 10µM* | -28% | 4% | ? | 11% | 0%
O=C(CS)Nc1ccccc1 | . | . | . | . | . | 3%
CC(C)Oc1ccc(C(CCN)C2CCCCC2)cc1 (centres undefined) | 13µM* | -1% | ? | 7% | -5% | 3%
Cc1ccc(/C=C/c2nc3ccccc3s2)s1 | -7% | 28µM* | -6% | ? | 165% | -2%
CCOC(=O)C1CCCCN1C(=O)c1ccc(-n2cc(NC(=O)c3cccnc3)cn2)cc1 (centres undefined) | -3% | . | 1% | . | . | .
C=CCNC(=O)c1ccc2c3n(nc2c1)-c1ccccc1CO3 | i | 14µM* | -27% | ? | -3% | ?
Fc1ccc(/C=N/Nc2nccnc2Cl)cc1 | . | ? | . | -27% | 16% | ?
COc1cc(NS(C)(=O)=O)ccc1Cc1c2ccccc2nc2ccccc12 | 1.3µM* | . | ? | . | . | .
O=C(NC(=S)Nc1ccccn1)c1ccc(-c2ccccc2)cc1 | 11µM* | -14% | -29% | -22% | 88% | -6%
CCOc1ccc(NCc2nc3ccccc3n2CCOc2ccccc2)cc1 | -26% | -3% | ? | ? | 14µM* | 0%
O=C1/C(=C/c2cccs2)Cc2ccccc21 | -15% | ? | -9% | ? | 7%[11.6 µM] | 6%
Oc1c(C(Nc2ccccn2)c2ccccn2)ccc2cccnc12 (centres undefined) | ? | 0% | 10µM* | ? | -93% | 50%
Nc1ccc(N=Nc2ccccc2)cc1 | ? | -13% | -12% | -7% | ? | -2%
Cc1c(C(=O)N(C)C2CCOC2)sc2ncnc(NCc3ccc4c(c3)OCO4)c12 (centres undefined) | -12% | . | 5% | . | . | .
O=C1c2ccccc2-c2nnc(-c3ccc(O)cc3)cc21 | . | 8.9µM* | . | -18% | -5% | -18%
SMILES | VACV mCherry inh | LmPK inh | Vaccinia Venus | RE007 growth inh | AMA1 RON2 block | Tb PYK inh
CC(=O)OC(C)(C)/C=C/C(=O)[C@](C)(O)[C@H]1[C@H](O)C[C@@]2(C)[C@@H]3CC=C4[C@H](C[C@H](O)C(=O)C4(C)C)[C@]3(C)C(=O)C[C@]12C | ? | 1% | 8.9µM* | 7% | 10% | -8%
Cc1ccnc(NC(c2cc(C)ccc2O)c2ccc3cccnc3c2O)c1 (centres undefined) | -7% | . | -9% | . | . | 50%
COc1cc(-c2cc(NC=O)c3ncc(-c4ccc(C(C)=O)cc4)n3c2)ccc1O | 10µM* | . | 11µM* | -15% | 38% | -2%
Cc1[nH]n(-c2ccccc2)c(=O)c1C=Nc1ccc(S(=O)(=O)N=C(N)N)cc1 | . | 6% | . | -3% | -2% | 2%
c1ccc2c(c1)-c1cccc3cccc-2c13 | 45% | . | -4% | -4% | 173% | 1%
C(=C1NCCN1)c1cccc2ccccc12 | . | . | . | . | . | 5%
Cc1c(C(=O)NCC2(N3CCOCC3)CCCCCC2)cnn1-c1nccc(-c2ccccc2F)n1 | -6% | . | -13% | . | . | .
CC(C)=CCC/C(C)=C/CNC(=O)C[C@H]1C[C@H](C(=O)N(C(C)C)C(C)C)[C@@]2(C)c3[nH]c4cc(-c5ccco5)ccc4c3CCN2C1=O | 10µM* | . | ? | 0% | -24% | -2%
Nc1ncnc2c1ncn2[C@@H]1O[C@H](COP(=O)(O)OP(=O)(O)OP(=O)(O)O)[C@@H](O)[C@H]1O | -10% | . | -9% | 3.2µM* | 19% | -20%
COC(=O)CSc1nnc(-c2ccc(S(=O)(=O)N3CCCC3)cc2)o1 | 6% | 0% | -4% | -13% | -5% | 1%
C/C(=C\c1ccc(N)cc1)c1nc2ccccc2[nH]1 | . | 6% | . | 9% | -2% | 2%
Cc1ccc(OCC(=O)Nc2ccc3nc(SCc4ccccc4)sc3c2)cc1 | -14% | . | -13% | . | . | 0%
COc1ccc(-c2cc(C(=O)N3CCc4c(cnc(C)c4CNC(=O)c4ccsc4)C3)[nH]n2)cc1 | -5% | . | 12% | . | . | .
Cc1c(N)nc([C@@H](CC(N)=O)NC[C@H](N)C(N)=O)nc1C(=O)N[C@H](C(=O)N[C@H](C)[C@H](O)[C@H](C)C(=O)N[C@@H](C(=O)NCCc1nc(-c2nc(C(=O)NCCC[S+](C)C)cs2)cs1)[C@H](C)O)[C@H](O[C@@H]1O[C@@H](CO)[C@@H](O)[C@H](O)[C@@H]1O[C@H]1O[C@H](CO)[C@H](O)[C@H](OC(N)=O)[C@@H]1O)c1cnc[nH]1 | . | . | . | . | . | 8%
O=C1c2ccccc2C(=O)N1c1ccc(O)cc1 | 0% | . | -11% | . | . | .
CCOC(=O)N1c2ccccc2Sc2ccccc21 | i | -7% | -26% | 1% | 1% | 5%
CC(C)c1ccc(NS(=O)(=O)c2ccc(Cl)nc2)cc1 | 4µM* | 5% | 7.9µM* | 4% | -1% | 1%
Brc1cc2c(cc1Br)OCCOCCOCCOCCO2 | i | -17% | 6% | -16% | 9% | -25%
CCCc1cc2c(=O)c(-c3ccc4c(c3)OCCO4)coc2cc1OS(C)(=O)=O | 10µM* | -2% | ? | 20% | 14%[2.32 µM] | -5%
Cc1[nH]c2ccccc2c1SCc1n[nH]c(=S)n1C | . | 7.9µM* | . | 21% | 72% | ?
O=c1[nH]c(=O)n(Cc2ccccc2)c2nc(-c3ccc(Oc4ccc(F)cc4)c([N+](=O)[O-])c3)n(CCO)c12 | -21% | 3% | 10µM* | 19% | -21% | 12%

Source: PubChem
